Screening results deposited in PubChem by National Center for Advancing Translational Sciences (NCATS).
This is a sample that favours compounds with a hit; in the whole collection about 1.3% have one here.
hERG WT inh = qHTS for Inhibitors of KCHN2 3.1: Wildtype qHTS | Voltage-gated inwardly rectifying potassium channel KCNH2 (Homo sapiens), Q12809 | U2OS, BacMam KCNH2, thallium flux FluxOr; hits give low values | activity change, % at 1.84 µM | 340,000 compounds, 0.37% hits;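 active = maximum activity change below -70%; inconclusive = maximum activity change between -70% and -50%; inactive = maximum activity change above -50%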; also: % is scaled to controls: 0 for no effect and ±100 for the full control effect
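U2OS cells were transduced with wild-type KCNH2 virus (2.03 x 10^8 / mL) for 4 h at room temperature, then cultured overnight at 37 C. Thallium flux was read with FluxOr dye. Rate constants were normalized to DMSO controls.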
KCNH2 3.1 block = qHTS for Inhibitors of KCHN2 3.1: Mutant qHTS; 340,000 compounds, 0.95% hits; activity change, % (tested at about 1.8 µM); U2OS KCNH2 3.1, thallium flux FluxOr; hits give low values; Potassium voltage-gated channel subfamily H member 2, brain isoform KCNH2 3.1 (human);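 active = maximum activity change below -70%; inconclusive = maximum activity change from -70% to -50%; inactive = maximum activity change above -50%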;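 also: thallium influx rate constant from kinetic fluorescence after stimulation buffer; % is scaled to controls: 0 for no effect and ±100 for the full control effect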
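Steps: virus added to U2OS suspension (4 h, RT, dark); medium with 10% FBS added, cells plated, 37 C overnight; FluxOr/Red40 loading buffer 45 min RT; stimulation buffer, 2 min kinetic read; rate constant normalized.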
TRPV1 PAM = HTS Assay for Compounds that Act as Potentiators of the Vanilloid Receptor 1; Transient receptor potential cation channel subfamily V member 1 (Homo sapiens), Q8NER1; TRPV1-expressing cells, Fluo-8 calcium influx, capsaicin EC20 potentiation; potentiation, % at 8.33 µM; 320,000 compounds, 0.02% hits; in the data active = potentiation above about 80%; inconclusive = between about 30% and that limit; also: 0% is about no effect
Target sequence (Q8NER1 whole entry, looked up): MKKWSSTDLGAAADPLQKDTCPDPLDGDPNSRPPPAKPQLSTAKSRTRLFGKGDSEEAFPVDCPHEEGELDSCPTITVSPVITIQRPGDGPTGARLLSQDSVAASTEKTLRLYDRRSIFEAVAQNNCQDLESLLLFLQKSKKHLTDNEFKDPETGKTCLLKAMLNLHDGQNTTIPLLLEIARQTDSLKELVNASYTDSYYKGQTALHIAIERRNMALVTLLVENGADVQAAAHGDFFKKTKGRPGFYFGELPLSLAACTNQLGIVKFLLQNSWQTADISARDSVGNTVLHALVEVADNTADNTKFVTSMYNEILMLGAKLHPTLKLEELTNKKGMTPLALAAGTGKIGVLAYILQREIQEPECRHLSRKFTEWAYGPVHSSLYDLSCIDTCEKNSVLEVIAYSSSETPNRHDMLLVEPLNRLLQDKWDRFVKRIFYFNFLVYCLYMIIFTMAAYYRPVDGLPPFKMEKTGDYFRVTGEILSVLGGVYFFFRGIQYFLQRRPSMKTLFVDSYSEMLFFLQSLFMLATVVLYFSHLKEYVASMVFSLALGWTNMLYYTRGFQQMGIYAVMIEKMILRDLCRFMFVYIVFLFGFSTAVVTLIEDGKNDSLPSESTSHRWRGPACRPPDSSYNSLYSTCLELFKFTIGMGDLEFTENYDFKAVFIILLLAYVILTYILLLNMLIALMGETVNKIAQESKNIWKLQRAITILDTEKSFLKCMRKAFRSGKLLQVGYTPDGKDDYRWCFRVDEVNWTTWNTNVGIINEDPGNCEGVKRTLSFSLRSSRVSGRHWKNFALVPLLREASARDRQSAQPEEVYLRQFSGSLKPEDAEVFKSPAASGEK
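TRPV1-expressing cells were cultured overnight at 35.5C and loaded with Fluo-8 calcium dye for 40 to 90 min at room temperature. After a 10 s baseline, compound was added and calcium influx was read kinetically for 3 min (ex 480/em 520 nm).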
TRPV1 ag = HTS Assay for Compounds that Act as Agonists of the Vanilloid Receptor 1; Transient receptor potential cation channel subfamily V member 1 (Homo sapiens), Q8NER1; TRPV1-expressing cells, Fluo-8 calcium influx, agonist mode; activation, % at 8.33 µM; 320,000 compounds, 0.19% hits; AID 540275, 2011; in the data active = activation above about 80%; inconclusive = between about 30% and that limit; also: 0% is about no effect
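Fluo-8 calcium influx in TRPV1-expressing cells, kinetic read (ex 480/em 520 nm). Compound added and read 3 min for agonist activity, followed by capsaicin at EC20 final and 2 min further read for enhancement.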
MBNL1-CUG inh = qHTS Assay for Inhibitors of MBNL1-poly(CUG) RNA binding | Muscleblind-like protein 1 (Homo sapiens), Q9NR56 | TR-FRET MBNL1-His/biotin-(CUG)12 binding, 665/545 ratio | Potency, µM (titrated, usually from 57.5 µM), inactives show at the top dose activity change, negative = inhibition, hits mostly inhibitors | 280,000 compounds, 0.036% hits; active = well fitted inhibition curve with a large enough effect in the signal ratio, with a control signal flat, not every such curve was filed as active; inconclusive = small, poorly fitted or top-dose-only effect, or effect the other way, or a change in a side signal; inactive = no such curve, though single readings can be large or run the other way; the % refers to the signal ratio; also: potency is read from the fitted curve at half-maximal effect; % is scaled to controls: 0 for no effect and ±100 for the full control effect
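Ratiometric TR-FRET (665 over 545 nm, excitation 340 nm) tracks disruption of MBNL1-His/biotin-(CUG)12 complex after 60 min at room temperature, with compounds at 92 nM to 58 uM final.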
Numbers without * were called inactive; i = inactive; ? = inconclusive; · = no result given.

SMILES	hERG WT inh	KCNH2 3.1 block	TRPV1 PAM	TRPV1 ag	MBNL1-CUG inh
COc1cccc(C(=O)c2ccncc2C(=O)O)c1OC	-13.4	8.0	·	·	·
Cc1ccc2[nH]c(=O)c(CN(Cc3ccc4c(c3)OCO4)Cc3nnnn3C3CCCC3)cc2c1	-1.5	-128.4*	-4.8	16.5	-8.6%
O=C(COC(=O)c1cc(S(=O)(=O)N2CCCC2)ccc1O)Nc1ccc(S(=O)(=O)N2CCOCC2)cc1	10.0	9.7	21.7	-4.9	-11.4%
CC(C)c1ccc(/C=C(\NC(=O)c2ccccc2)C(=O)NCCCn2ccnc2)cc1	-18.6	-102.0*	-2.9	28.7	10.5%
S=C(Sc1ccc(Cl)cc1)Sc1ccc(Cl)cc1	·	·	-2.1	-4.9	-12.6%
NS(=O)(=O)c1ccc(CCNC(=O)CNCCc2ccccc2)cc1	20.9	2.3	-11.2	2.7	-7.3%
CC(NC(=O)c1cccs1)c1ccccc1 (configuration not stated)	5.6	-95.1*	·	·	·
CCN(CC)CCNCC(O)(c1ccc(Cl)cc1)c1ccc(Cl)cc1	?	-91.1*	0.8	2.7	·
COc1ccc(CCN(C)CC(O)COc2c(C)ccc(C)c2C)cc1OC (configuration not stated)	·	?	-11.8	2.9	-13.1%
CCC(=O)Oc1ccc(C(=O)Nc2ccc([N+](=O)[O-])cc2)cc1	-158.9*	9.3	16.0	?	?
COc1ccc(C[C@H]2CN3C(=NC[C@@H]3C(C)C)N2C[C@H](C)NC(=O)c2ccc(C)c(Br)c2)cc1	-18.0	-40.6	2.8	2.3	-5.9%
COc1ccc(S(=O)(=O)NNC(=O)c2cccs2)cc1	-2.2	-104.0*	19.2	-5.5	-6.0%
CCn1c(/C=C/N(C(C)=O)c2ccccc2)[n+](CCCS(=O)(=O)[O-])c2cc(Cl)c(Cl)cc21	-10.9	0.8	0.1	2.5	-1.7%
Cc1cc(OCCN2CCC(Cc3ccccc3)CC2)ccc1[N+](=O)[O-]	-0.5	-71.0*	-7.0	9.8	7.9%
CCN(c1ccc(OC)cc1)c1ncnc2nc[nH]c12	-7.9	-11.7	?	-5.4	-16.4%
Cn1nnc(NC(=O)c2ccc(Br)o2)n1	-18.7	-76.5*	-4.9	1.5	-3.6%
CC(SCC(=O)Nc1ccccc1Br)c1nc2ccccc2c(=O)[nH]1 (configuration not stated)	-2.3	2.3	·	·	·
O=P(c1ccccc1)(c1ccccc1)c1cc(S(=O)(=O)O)ccc1O	-4.6	-5.2	0.7	-1.7	0.1%
C/C(=N\NC(=O)CSc1nc2ccccc2o1)c1cccc(O)c1	5.1	-115.9*	23.1	-2.3	-4.0%
CN1CCN(c2nc(-c3ccccc3Cl)nc3ccccc23)CC1	24.8	-4.8	6.8	8.2	2.2%
CN1CCC(=O)N([C@H](CSc2ccc(Br)cc2)c2ccccc2)CC1	-7.1	-98.3*	7.2	16.5	-0.3%
CCOC(=O)N1CCN(S(=O)(=O)c2c(C)nc3scc(C)n3c2=O)CC1	10.3	-1.6	6.3	?	35.3%
CCO/C(=C/c1sc2ccc(OC)cc2[n+]1CCCS(=O)(=O)[O-])CC	0.4	-6.4	2.0	0.2	1.5%
O=C(c1ccc(NS(=O)(=O)c2ccc3[nH]c(=O)[nH]c3c2)cc1)N1CCN(c2ccccc2O)CC1	-2.1	-80.1*	-8.7	2.7	·
COc1ccc(Cl)cc1NC(=O)NCC1CCN(Cc2cc(C)ccc2C)CC1	2.0	-24.1	-10.5	1.7	-11.3%
SMILES	hERG WT inh	KCNH2 3.1 block	TRPV1 PAM	TRPV1 ag	MBNL1-CUG inh
CSc1cccc(NC(=O)/C=C/c2ccccc2)c1	19.2	2.6	-6.8	?	4.5%
COc1ccc(CCNC(=O)CCCOc2cccc(C)c2C)cc1OC	-3.3	1.7	12.6	83.4*	-4.4%
Cc1nc2ccccc2cc1OCc1ccc(Cl)cc1	0.1	-0.5	-14.7	83.4*	-0.9%
CN(C)c1cc2c(cc1NC(=O)c1ccccc1Cl)n(C)c(=O)n2C	-10.5	1.3	-5.2	10.6	-3.1%
Cc1cc(C(=O)Nc2ccc(C(=O)O)cc2)c(C)o1	-12.1	11.3	10.3	-0.1	-0.3%
CN1CCN(c2nc(-c3ccc(Cl)cc3Cl)nc3ccccc23)CC1	-17.7	-123.5*	-8.6	16.9	-3.1%
O=C(COC(=O)c1cc(S(=O)(=O)N2CCOCC2)ccc1O)Nc1cc(S(=O)(=O)N2CCCC2)ccc1Cl	-146.5*	-193.9*	?	-4.1	-1.0%
O=c1c(Cl)c(N/N=C/c2ccc(Br)cc2)cnn1-c1ccccc1	21.4	-6.7	-14.7	-0.6	2.5%
Cc1c(Cl)cccc1-c1ccc(C(=O)N2CCN(c3ccc([N+](=O)[O-])cc3)CC2)o1	-47.8	-79.7*	-1.0	1.9	18.1%
COc1ccc(NC(=O)c2cc(-c3ccccc3)on2)cc1OC	3.9	-76.5*	6.8	2.2	-17.4%
S=c1[nH]nc(Nc2ccc(Cl)cc2)s1	11.6	-90.7*	4.5	-12.8	-0.2%
O=C(Nc1nnc(S(=O)(=O)N2CCN(c3ccc(F)cc3)CC2)s1)c1ccco1	-9.1	1.1	-0.5	-0.3	-5.1%
Cc1nc(-c2ccccc2)sc1C(=O)O	-3.8	8.4	-6.8	2.1	11.4%
c1ccc2c(c1)oc1c(Nc3ccc(CN4CCOCC4)cc3)ncnc12	2.5	-24.7	-8.3	84.5*	-15.8%
CCOC(=O)C1=C(O)/C(=C/c2cn(CC(=O)N3CCCC3)c3ccccc23)SC1=Nc1ccccc1	-102.2*	-12.8	1.7	3.9	17.1%
Cc1ccccc1CSCCNS(C)(=O)=O	-19.4	-78.7*	0.8	-1.6	1.6%
